# Data from PubChem BioAssay (NCATS).
# “And” between values parts separate entries of the source, which are not always exact repeats. Equal entries are not always repeated. Unmarked numbers belong to inactive results. Results filed as inconclusive are left out. A call without a number means that no potency is given here. The source made the active and inactive calls. Unless noted, the call rests on the fitted dose curve; in most records, active means well fitted curve in the direction sought with a large enough effect; inconclusive means small, poorly fitted or top-dose-only effect, or another doubt; inactive means no such curve, though single readings can be large; an effect the other way counts as inactive or inconclusive.
# Experiments:
# [1] = test system: MKL-2; experiment: qHTS assay to identify novel small-molecules to repurpose for Merkel cell carcinoma treatment (AID 1296009); settings: MCC and control cell lines, CellTiter-Glo viability, 72 h; series mostly up to 46 µM; further: nearly all actives have a fitted effect of over 60% in size
# How it was run: (§1)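 Cells exposed to NPC (8-point) and MIPE (11-point) compound dilutions for 72 hr at 37 degree celsius; viability read by CellTiter-Glo luminescence, normalized to no-cell and DMSO in-plate controls.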
# [2] = test system: UISO; experiment: as above; settings: MCC and control cell lines, CellTiter-Glo viability, 72 h; series mostly up to 46 µM
# How it was run: as §1
# [3] = test system: WaGa; experiment: as above; settings: MCC and control cell lines, CellTiter-Glo viability, 72 h; series mostly up to 46 µM
# How it was run: as §1
# [4] = test system: C33A; experiment: Primary qHTS to identify gynecologic anti-cancer compounds using libraries of approved drugs and bioactive compounds (AID 1345084); settings: Gynecologic cancer cell panel viability, ATPlite luminescence, 48 h; series mostly up to 57.5 µM; further: nearly all actives have a fitted effect of over 55% in size
# How it was run: (§2)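 Measured: luminescence after ATPlite addition (15 min, RT). Exposure: 48 h, 37 C, 5% CO2.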
# [5] = test system: CAOV3; experiment: as above; settings: Gynecologic cancer cell panel viability, ATPlite luminescence, 48 h; series mostly up to 57.5 µM
# How it was run: as §2
# [6] = test system: CASKI; experiment: as above; settings: Gynecologic cancer cell panel viability, ATPlite luminescence, 48 h; series mostly up to 57.5 µM
# How it was run: as §2
# [7] = test system: Es-2; experiment: as above; settings: Gynecologic cancer cell panel viability, ATPlite luminescence, 48 h; series mostly up to 57.5 µM
# How it was run: as §2
# [8] = test system: HeLa; experiment: as above; settings: Gynecologic cancer cell panel viability, ATPlite luminescence, 48 h; series mostly up to 57.5 µM
# How it was run: as §2
# [9] = test system: Hek293T; experiment: as above; settings: Gynecologic cancer cell panel viability, ATPlite luminescence, 48 h, control line for the selectivity index; series mostly up to 57.5 µM
# How it was run: as §2
# [10] = test system: JEG-3; experiment: as above; settings: Gynecologic cancer cell panel viability, ATPlite luminescence, 48 h; series mostly up to 57.5 µM
# How it was run: as §2
# [11] = test system: PA-1; experiment: as above; settings: Gynecologic cancer cell panel viability, ATPlite luminescence, 48 h; series mostly up to 57.5 µM
# How it was run: as §2
# [12] = test system: Tov-21-G; experiment: as above; settings: Gynecologic cancer cell panel viability, ATPlite luminescence, 48 h; series mostly up to 57.5 µM
# How it was run: as §2
# [13] = test system: Tov112D; experiment: as above; settings: Gynecologic cancer cell panel viability, ATPlite luminescence, 48 h; series mostly up to 57.5 µM
# How it was run: as §2
# [14] = Drug repurposing screens with cells derived from glioblastoma tumor samples (AID 1345199); settings: GBM patient neurospheres viability, ATP luminescence, 48 h; further: nearly all actives have a fitted effect of over 40% in size; further: potency means the concentration at half of the fitted maximal effect
# How it was run: (§3)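 Four patient lines of CD133+ GBM neurospheres were screened at several concentrations; hits were retested in those lines plus three slower-growing GBM lines, using 48-hour treatment and ATP-based viability.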
# [15] = test system: astro; experiment: as above; settings: viability, ATP luminescence, 48 h; series mostly up to 45.9 µM
# How it was run: as §3
# [16] = test system: OV90; experiment: Primary qHTS to identify gynecologic anti-cancer compounds using libraries of approved drugs and bioactive compounds (AID 1345084); settings: Gynecologic cancer cell panel viability, ATPlite luminescence, 48 h; series mostly up to 57.5 µM; further: nearly all actives have a fitted effect of over 55% in size
# How it was run: as §2
# [17] = test system: SKOV3; experiment: as above; settings: Gynecologic cancer cell panel viability, ATPlite luminescence, 48 h; series mostly up to 57.5 µM
# How it was run: as §2
# [18] = biological target: Nuclear receptor subfamily 1 group I member 2 (Rattus norvegicus) (UniProt Q9R1A7); experiment: qHTS assay for small molecule activators of the rat pregnane X receptor (rPXR) signaling pathway (AID 651751; call rule not given here); settings: rPXR reporter cells, luciferase (One-Glo), 24 h
# Chain of Nuclear receptor subfamily 1 group I member 2 (Rattus norvegicus) (Q9R1A7 whole entry, looked up): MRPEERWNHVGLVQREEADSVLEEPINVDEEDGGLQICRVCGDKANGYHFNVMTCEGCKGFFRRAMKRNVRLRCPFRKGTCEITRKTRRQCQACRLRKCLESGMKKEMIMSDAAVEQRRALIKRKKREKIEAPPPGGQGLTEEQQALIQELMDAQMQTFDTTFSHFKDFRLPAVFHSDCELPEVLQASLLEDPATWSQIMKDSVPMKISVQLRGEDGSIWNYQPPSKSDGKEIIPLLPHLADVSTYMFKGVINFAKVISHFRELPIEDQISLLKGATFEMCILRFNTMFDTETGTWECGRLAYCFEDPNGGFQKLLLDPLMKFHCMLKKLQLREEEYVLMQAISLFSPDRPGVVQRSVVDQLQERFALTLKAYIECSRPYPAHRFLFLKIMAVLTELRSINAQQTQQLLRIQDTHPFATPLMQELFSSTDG
# [19] = qHTS assay for small molecule activators of the human pregnane X receptor (PXR) signaling pathway (AID 720659; call rule not given here)
# [20] = at 45.9 µM (top of the series), tumour line B
# [21] = at 45.9 µM (top of the series), tumour line D
# [22] = at 46 µM (top of the series), tumour line A
smiles,measurement,setting,value
CCN(CCO)CCn1c(Cc2ccccc2)nc2c1c(=O)n(C)c(=O)n2C,Potency,[1],inactive
same,Potency,[2],inactive
same,Potency,[3],inactive
same,Potency,[4],inactive
same,outcome,[5],inactive
same,outcome,[6],inactive
same,Potency,[7],inactive
same,Potency,[8],inactive
same,outcome,[9],inactive
same,outcome,[10],inactive
same,Potency,[11],inactive
same,Potency,[12],inactive
same,Potency,[13],inactive
same,"activity, negative = cell killing",[14]; [20],-6.5%
same,"activity, negative = cell killing",[14]; [21],-3.15%
same,Potency,[15],inactive
Clc1ccc(C(c2ccc(Cl)cc2)C(Cl)(Cl)Cl)cc1,Potency,[1],inactive
same,Potency,[2],inactive
same,Potency,[3],inactive
same,Potency,[4],inactive
same,outcome,[5],inactive
same,outcome,[6],inactive
same,Potency,[7],inactive
same,Potency,[8],inactive
same,outcome,[9],inactive
same,outcome,[10],inactive
same,Potency,[16],inactive
same,Potency,[11],inactive
same,outcome,[17],inactive
same,Potency,[12],inactive
same,Potency,[13],inactive
same,Potency,[14]; tumour line A,11.2 µM (active)
same,Potency,[15],inactive
COC(=O)[C@@H](N)CCCN/C(N)=N/[N+](=O)[O-],Potency,[1],inactive
same,Potency,[2],inactive
same,Potency,[3],inactive
same,Potency,[4],inactive
same,outcome,[6],inactive
same,Potency,[7],inactive
same,Potency,[8],inactive
same,outcome,[9],inactive
same,outcome,[10],inactive
same,Potency,[16],inactive
same,Potency,[11],inactive
same,outcome,[17],inactive
same,Potency,[12],inactive
same,Potency,[13],inactive
same,"activity, negative = cell killing",[14]; [20],0.524%
same,"activity, negative = cell killing",[14]; [21],-1.49%
same,"activity, negative = cell killing",[14]; [22],-15.6%
CC(Cc1ccccc1)NCCn1cnc2c1c(=O)n(C)c(=O)n2C (stereo not given),Potency,[1],inactive
same,Potency,[2],inactive
same,Potency,[3],inactive
same,Potency,[4],inactive
same,outcome,[5],inactive
same,outcome,[6],inactive
same,Potency,[7],inactive
same,Potency,[8],inactive
same,outcome,[9],inactive
same,outcome,[10],inactive
same,Potency,[16],inactive
same,Potency,[11],inactive
same,outcome,[17],inactive
same,Potency,[12],inactive
same,Potency,[13],inactive
same,"activity, negative = cell killing","[14]; at 91.6 µM (top of the series), tumour line B",-19.2%
same,Potency,[14]; tumour line A,31.6 µM (active)
same,Potency,[15],inactive
COP(=S)(OC)Oc1ccc(SC)c(C)c1,Potency,[1],inactive
same,Potency,[2],inactive
same,Potency,[3],inactive
same,Potency,[4],inactive
same,outcome,[5],inactive
same,outcome,[6],inactive
same,Potency,[7],inactive
same,Potency,[8],inactive
same,outcome,[9],inactive
same,outcome,[10],inactive
same,Potency,[16],inactive
same,outcome,[17],inactive
same,Potency,[12],inactive
same,Potency,[13],inactive
same,"activity, negative = cell killing",[14]; [20],-12.6%
same,"activity, negative = cell killing",[14]; [21],-10.9%
same,"activity, negative = cell killing",[14]; [22],-25.3%
same,Potency,[15],inactive
same,max response,[18],-3.65% and 2.94%
same,outcome,[19],inactive
Nc1nc(N)nc(NC2CC2)n1,Potency,[1],inactive
same,Potency,[2],inactive
same,Potency,[3],inactive
same,Potency,[4],inactive
same,outcome,[5],inactive
same,outcome,[6],inactive
same,Potency,[7],inactive
same,Potency,[8],inactive
same,outcome,[9],inactive
same,outcome,[10],inactive
same,Potency,[16],inactive
same,Potency,[11],inactive
same,outcome,[17],inactive
same,Potency,[12],inactive
same,Potency,[13],inactive
same,"activity, negative = cell killing",[14]; [20],-5.44%
same,"activity, negative = cell killing",[14]; [21],-12.5%
same,max response,[18],2.97%
same,outcome,[19],inactive
CNC(C)(C)Cc1ccccc1,Potency,[1],inactive
same,Potency,[2],inactive
same,Potency,[3],inactive
same,Potency,[4],inactive
same,outcome,[5],inactive
same,outcome,[6],inactive
same,Potency,[7],inactive
same,Potency,[8],inactive
same,outcome,[9],inactive
same,outcome,[10],inactive
same,Potency,[16],inactive
same,Potency,[11],inactive
same,outcome,[17],inactive
same,Potency,[12],inactive
same,Potency,[13],inactive
same,"activity, negative = cell killing","[14]; at 21.2 µM (top of the series), tumour line B",-7.53%
same,"activity, negative = cell killing","[14]; at 21.2 µM (top of the series), tumour line D",-8.31%
same,"activity, negative = cell killing","[14]; at 21.3 µM (top of the series), tumour line A",-29.6%
